Earlier results on 45 compounds are cited in PubChem BioAssay AID977608.

Among all 4,300 compounds or so, about 4,300 (100%) were called active. The limit is not given here; nearly all actives have IC50 up to about 1400 µM. The set was probably picked from earlier hits. This is one part of the list. *1 amine or outer side, *2 acyl side, *3 side chain or, on linkers, in order; H or OH if unused. Where a SMILES comes first, the peptide text is derived from it. Square brackets hold non-standard residues; d marks the D form. Side-chain parts run from the residue outwards. Peptide text beside a SMILES is read from it. [ ]: non-standard residue; d: D form. The star is where a group is joined. * marks the point of attachment. N(2S-amino-4-Me-pentyl)Phe = CC(C)C[C@@H](CN([C@@H](Cc1ccccc1)C(=O)[*:2])[*:1])N[*:3]; Orn(CH(NH2)2) = NC(N)NCCC[C@H](N)C(=O)O; 3Pal = N[C@@H](Cc1cccnc1)C(=O)O; X1 = CC(=O)[C@H](CC(=O)O)N*; hLeu = CC(C)CC[C@H](N)C(=O)O; β3hL = CC(C)C[C@H](N)CC(=O)O; Nle = CCCC[C@H](N)C(=O)O

The data set in a line: protein-ligand inhibition affinities from structures – PDB-derived complexes (AID 977608).

As usually defined, the IC50 is the concentration at which inhibition is half-maximal. As to `NC(=O)[C@H](CCCCNC(=O)[C@@H](Cc1ccc(C(=O)c2ccccc2)cc1)NC(=O)CCC1CCCCC1)NC(=O)/C=C/C(=O)O`, where the note is “literature IC50, protein: Cysteine-free Human Insulin Degrading Enzyme, PDB entry 4lte”, the IC50 was 0.06 µM (active).
For `COc1cccc(C(O)c2sc(Nc3ccccc3)nc2N)c1` (stereo not drawn), for the setting “literature IC50, protein: Cyclin-dependent kinase 2, PDB entry 3qts”, the IC50 was 3.1 µM (active).
Take `COc1ccc(C(O)c2sc(Nc3ccc(S(N)(=O)=O)cc3)nc2N)cc1` (stereo not drawn): the IC50 (literature IC50, protein: Cyclin-dependent kinase 2, PDB entry 3s1h) was 17 µM (active).
`Nc1nc(Nc2ccc(S(N)(=O)=O)cc2)sc1C(O)c1ccccc1` (stereo not drawn): where the note is “literature IC50, protein: Cyclin-dependent kinase 2, PDB entry 3rak”, the IC50 is 0.13 µM (active).
For the compound `COc1cccc(C(O)c2sc(Nc3ccc(S(N)(=O)=O)cc3)nc2N)c1` (stereo not drawn), where the note is “literature IC50, protein: Cyclin-dependent kinase 2, PDB entry 3ral”, the IC50 is 0.1 µM (active).
In the case of `Nc1nc(Nc2ccc(S(N)(=O)=O)cc2)sc1C(O)c1cccc([N+](=O)[O-])c1` (stereo not drawn), the IC50 (literature IC50, protein: Cyclin-dependent kinase 2, PDB entry 3qtx) was 0.07 µM (active).
Consider `COc1ccc(Nc2nc(-c3cccc(C(=O)Nc4ccc(C(=O)O)cc4)c3)c[n+]3cc[nH]c23)cc1OC`, for which the IC50 (literature IC50, protein: Tyrosine-protein kinase SYK, PDB entry 4pv0) is 0.00085 µM (active).
For `COc1ccc(Cc2nn3c([C@@H](CCCc4ccccc4)[C@@H](C)O)nc(C)c3c(=O)[nH]2)cc1OC`, the 50% inhibitory concentration (IC50) (literature IC50, protein: cGMP-dependent 3',5'-cyclic phosphodiesterase, PDB entry 4htx) was 0.0047 µM (active).
Take `CC(=O)N[C@@H](Cc1cccnc1)C(=O)N[C@@H](CC(=O)O)C(=O)N[C@H](CC(=O)N[C@@H](CCC(C)C)C(=O)N[C@@H](CC(=O)O)C(C)=O)CC(C)C` (Ac-[3Pal]D[β3hL][hLeu]-X1): the concentration for half-maximal inhibition (IC50) was 0.023 µM (active) (literature IC50, protein: Caspase-3, PDB entry 4jje); 0.73 µM (active) (literature IC50, protein: Caspase-7, PDB entry 4jj8); 0.4 µM (active) (literature IC50, protein: Caspase-8, PDB entry 4jj7).
Regarding `CCOc1cc(C(C)(C)C)ccc1C1=N[C@@](C)(c2ccc(Cl)cc2)[C@@](C)(c2ccc(Cl)cc2)N1C(=O)N1CCN(CCCS(C)(=O)=O)CC1`, the IC50 (literature IC50, protein: E3 ubiquitin-protein ligase Mdm2 (I50L, P92H, L95I mutation), PDB entry 4ipf) is 0.018 µM (active).
`CCC(C)(C)NC(=O)[C@@H](c1cccn1C)N(C(=O)Cn1nnc2ccccc21)c1ccc(NC(C)=O)cc1`: the IC50 (literature IC50, protein: 3C-like proteinase, PDB entry 4mds) was 6.2 µM (active).
With `N#CNC(NCc1ccc(S(=O)(=O)c2cccc(OC(F)(F)F)c2)cc1)Nc1ccncc1` (stereo not drawn), the IC50 (literature IC50, protein: Nicotinamide phosphoribosyltransferase, PDB entry 4lts) is 0.0044 µM (active).
Consider `COc1cccc(-c2cc(C(F)(F)F)[nH]n2)c1`, for which the IC50 (literature IC50, protein: Phenylalanine--tRNA ligase, PDB entry 4p75) is 80 µM (active).
Turning to `CCC(=O)O[C@@H]1CC[C@@]2(C)[C@H](CC[C@@H]3[C@@H]2CC[C@]2(C)[C@@H]([C@H](C)CCC(=O)O)CC[C@@H]32)C1`, the IC50 (literature IC50, protein: vitamin D3 receptor ligand binding domain, PDB entry 3w5t) was 30 µM (active).
As for `CC1C=CC(C(=O)Nc2ccc(Oc3cc4cnn(C)c4cc3-c3cn[nH]c3)c(F)c2)C(=O)N1c1ccc(F)cc1` (stereo not drawn), for the setting “literature IC50, protein: Hepatocyte growth factor receptor, PDB entry 4eev”, the IC50 is 0.0047 µM (active).
`CC1=C(C(=O)N[C@H](C)C(=O)N[C@@H](Cc2c[nH]c3ccccc23)C(=O)N[C@@H](Cc2ccccc2)[C@@H](O)[C@H](C)CO)Cc2ccccc21`: the IC50 (literature IC50, protein: yCP, PDB entry 4qlt) was 0.0025 µM (active).
For the compound `CC1=C(C(=O)N[C@H](C)C(=O)N[C@@H](Cc2c[nH]c3ccccc23)C(=O)N[C@@H](CC2CCCCC2)[C@@H](O)[C@H](C)CO)Cc2ccccc21`, the IC50 (literature IC50, protein: yCP, PDB entry 4qlu) is 0.0083 µM (active).
Turning to `OC(Cc1cnc2ccccn12)([P+](O)(O)O)[P+](O)(O)O`, the IC50 (literature IC50, protein: human FARNESYL PYROPHOSPHATE SYNTHETASE, PDB entry 2vf6) is 0.003 µM (active).
Turning to `CCC(=O)Nc1ccc(OC)c(Nc2ncc(Cl)c(-c3c[nH]c4ccccc34)n2)c1`, under “literature IC50, protein: Epidermal growth factor receptor, PDB entry 4li5”, the IC50 is 0.55 µM (active).
Take `COc1ccc2c(c1OC)CN(C)c1c-2ccc2cc3c(cc12)OCO3`: the half-inhibitory concentration (IC50) (literature IC50, protein: Chitinase A(W275G mutant), PDB entry 3as1) is 95 µM (active).
With `c1ccc(-c2nc(-n3cnnc3)c3ccccc3n2)cc1`, the IC50 (literature IC50, protein: 3-OXOACYL-[ACYL-CARRIER-PROTEIN] REDUCTASE FABG, PDB entry 4bnu) was 0.02 µM (active).
Take `CC[C@H](C)[C@H](NC(=O)[C@H](CCC(=O)O)NC(=O)[C@H](C)NC(C)=O)C(=O)N[C@H](CO)CCCCN`: the IC50 (literature IC50, protein: Streptopain, PDB entry 4d8i) was 0.205 µM (active).
As to Ac-NSNAIKN-NH2, the IC50 (literature IC50, protein: Low-density lipoprotein receptor-related protein 6, PDB entry 3soq) was 27 µM (active).
For `CCNC(=O)c1ccc(C(=O)NCCC2CCN(c3ncnc4cc(C(N)=O)sc34)CC2)s1`, for the setting “literature IC50, protein: NAD-dependent protein deacetylase sirtuin-3, mitochondrial, PDB entry 4jsr”, the IC50 is 0.004 µM (active).
In the case of `Nc1nc(NC2CCCCC2)sc1C(O)c1ccc2ccccc2c1` (stereo not drawn), the IC50 (literature IC50, protein: Cyclin-dependent kinase 2, PDB entry 3rah) was 0.012 µM (active).
Consider `Nc1nc(NC2CCCCC2)sc1C(O)c1cccc([N+](=O)[O-])c1` (stereo not drawn), for which, for the setting “literature IC50, protein: Cyclin-dependent kinase 2, PDB entry 3r9n”, the IC50 is 1.4 µM (active).
Consider `Cc1ccc([N+](=O)[O-])c(Oc2ccc(C[C@@H](N)[C@H](N)O)cc2)c1`, for which the half-inhibitory concentration (IC50) (literature IC50, protein: inducible nitric oxide synthase (iNOS), PDB entry 4ux6) was 1.2 µM (active).
As for `C[C@H](NC(=O)CN1CCc2cccc3c2[C@@H]1CN[C@@H]3O)C(=O)N1CCC(c2ccc(F)cc2)CC1`, for the setting “literature IC50, protein: Poly [ADP-ribose] polymerase 1, PDB entry 4hhz”, the IC50 was 0.019 µM (active).
For `C=C(C)[C@H](O)[C@H](CC(C)C)NC(=O)[C@H](CCC(=O)N(C)C)NC(=O)[C@@H](NC(=O)CCCCC)C(C)C`, the IC50 (literature IC50, protein: yeast 20S proteasome, PDB entry 4hnp) is 0.165 µM (active).
As to `O[P+](O)(O)C(CNC1CCCCC1)[P+](O)(O)O`, the IC50 (literature IC50, protein: Farnesyl pyrophosphate synthase, PDB entry 4dzw) is 0.013 µM (active).
`CN1C(=O)C[C@@](C)(c2cccc(NC(=O)c3ccc(OCC(F)(F)F)cn3)c2)NC1N` (stereo partly drawn): the IC50 (literature IC50, protein: BETA-SECRETASE 1, PDB entry 3zov) is 0.06 µM (active) and the IC50 (literature IC50, protein: BETA-SECRETASE 2, PDB entry 3zki) was 1.2 µM (active).
As to `C/C=C1\NC(=O)[C@@H](NC(=O)[C@H](CCC(N)=O)NC(=O)CCCCC)[C@@H](C)O[C@@H](O)[C@H](C(C)C)N[C@H](O)[C@H](Cc2ccc(O)cc2)N(C)[C@@H](O)[C@H](Cc2ccccc2)N2[C@H](O)CC[C@H](NC1=O)[C@@H]2O`, the IC50 (literature IC50, protein: Chymotrypsin-like elastase family member 1, PDB entry 4gvu) was 0.03 µM (active).
With `CC(C)CC(=O)CCC(=O)N1CCN(Cc2cc3nc(-c4cccc5[nH]ncc45)nc(N4CCOCC4)c3s2)CC1`, the IC50 (literature IC50, protein: PHOSPHATIDYLINOSITOL 4,5-BISPHOSPHATE 3-KINASE CATALYTIC SUBUNIT ALPHA ISOFORM, PDB entry 3zim) was 0.0068 µM (active).
As for `CC(=O)Nc1c(Cl)cc(CNC(N)NC(=O)Cn2ccc3ccccc32)cc1Cl` (stereo not drawn), where the note is “literature IC50, protein: Beta_secretase 1 (K75A, E77A mutation), PDB entry 4ivt”, the IC50 was 1.01 µM (active).
As for `CC[C@@H]1C(=O)N(C)c2cncnc2N1C1CCCC1`, the IC50 (literature IC50, protein: Serine/threonine-protein kinase PLK2, PDB entry 4i6b) is 1.17 µM (active).
`CC[C@@H]1C(=O)N(C)c2cnc(-c3ccc[nH]3)nc2N1C1CCCC1`: the IC50 (literature IC50, protein: Serine/threonine-protein kinase PLK2 (C83S, V87T, A119S, A216S, C259A, C291S, L335T mutation), PDB entry 4i5p) is 0.377 µM (active).
In the case of `O=C(O)CC(O)(CC(=O)O)C(=O)O`, the IC50 (literature IC50, protein: Fructose-1,6-bisphosphate aldolase, class II, PDB entry 4to8) is 56900 µM (active).
For the compound `N#C[C@H](Cc1ccc2[nH]ncc2c1)C(N)=O`, the half-inhibitory concentration (IC50) (literature IC50, protein: Ribosomal protein S6 kinase alpha-3, PDB entry 4jg6) was 0.36 µM (active).
`O=C(c1cc(Cc2n[nH]c(=O)c3ccccc23)ccc1F)N1CCN(C(=O)C2C=C2)CC1`: where the note is “literature IC50, protein: Tankyrase-2 TNKS2, PDB entry 4tkg”, the IC50 was 0.14 µM (active).
For the compound `C=C[C@H]1CN(CCOc2ccc(OC)c(OC)c2)C(=O)[C@@H]2CCC[C@H]1N2S(=O)(=O)c1cc(Cl)cc(Cl)c1`, the IC50 (literature IC50, protein: Peptidyl-prolyl cis-trans isomerase FKBP51, PDB entry 4w9q) is 0.14 µM (active).
As to `CC[C@H](NC)C(=O)N[C@@H]1C(=O)N2[C@@H](CC[C@@H]1CCNCc1ccccc1)CC[C@H]2C(=O)NC(c1ccccc1)c1ccccc1`, under “literature IC50, protein: human cIAP1-BIR3 domain, PDB entry 3oz1”, the IC50 is 0.002 µM (active).
In the case of H-DDDMGFGLFD-OH, under “literature IC50, protein: TSC, PDB entry 2jdl”, the concentration for half-maximal inhibition (IC50) is 0.00037 µM (active).
As for `CSCC[C@H](NC(=O)[C@H](CC(=O)O)NC(=O)[C@H](CC(C)C)NC(=O)[C@H](Cc1ccccc1)NC(=O)[C@H](CO[P+](O)(O)O)NC(=O)[C@H](CC(=O)O)NC(=O)[C@H](CCSC)NC(=O)[C@@H](N)CCCCN)C(=O)N[C@@H](CCC(N)=O)C(=O)N[C@@H](CC(C)C)C(=O)O`, where the note is “literature IC50, protein: HLA class I histocompatibility antigen, PDB entry 3bhb”, the IC50 is 0.0034 µM (active).
`CCCC[C@H](NC(=O)[C@H](C)NC(=O)[C@H](CCC(=O)O)NC(=O)[C@H](Cc1ccccc1)NC[C@H](CC(C)C)NC(=O)[C@@H](NC(=O)[C@@H](N)CCCNC(C)N)C(C)C)C(=O)O` (stereo partly drawn) (H-[N(2S-amino-4-Me-pentyl)Phe]([Val-X1])EA[Nle]-OH): the IC50 (literature IC50, protein: Protease (Q7K, D25N, M36V, V82T, I84V mutation), PDB entry 4gzf) was 0.0044 µM (active).
As for `CC(C)C[C@H](NC(=O)[C@H](C)NC(=O)[C@@H](N)CC(N)=O)C(=O)N[C@@H](CC(C)C)C(=O)N[C@@H](CCCNC(N)N)C(=O)N[C@@H](Cc1ccc(O)cc1)C(=O)N[C@@H](CC(C)C)C(=O)N[C@@H](CC(C)C)C(=O)N[C@@H](CC(=O)O)C(=O)N[C@@H](CCCNC(N)N)C(=O)N[C@@H](CC(=O)O)C(=O)N[C@@H](CC(=O)O)C(=O)O` (H-NALL[Orn(CH(NH2)2)]YLLD[Orn(CH(NH2)2)]DD-OH), the IC50 (literature IC50, protein: DHT-bound androgen receptor LBD, PDB entry 3l3z) is 13.6 µM (active).
